# Screening results: PubChem, National Center for Advancing Translational Sciences (NCATS)
# Sampled rows, rich in hits. Any-hit rate of the full collection: about 2.5%.
# GALK inhibitor – inhibits human galactokinase. recombinant GALK, Kinase-Glo ATP luminescence, 1 h. Potency, µM (highest dose often 57.5 µM), usual class: inhibitors. AID 1347072. 44,000 tested, under 10 active. P51570
#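 Reactions with and without enzyme served as controls. GALK at 5 nM phosphorylates 100 uM galactose using 35 uM ATP (HEPES pH 8.0, Mg2+) for 1 h at RT, with luminescence read 10 min after adding Kinase-Glo Plus.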
# PTAP-TSG101 blk – inhibitors of HIV-1 PTAP binding to human TSG101, validation; Potency, µM (top dose mostly 115 µM), usual class: inhibitors; 44,000 tested, under 10 active; Fluorescence polarization, FITC-PTAP peptide/Tsg101, 20 min
# Target sequence (Q99816 whole entry, looked up): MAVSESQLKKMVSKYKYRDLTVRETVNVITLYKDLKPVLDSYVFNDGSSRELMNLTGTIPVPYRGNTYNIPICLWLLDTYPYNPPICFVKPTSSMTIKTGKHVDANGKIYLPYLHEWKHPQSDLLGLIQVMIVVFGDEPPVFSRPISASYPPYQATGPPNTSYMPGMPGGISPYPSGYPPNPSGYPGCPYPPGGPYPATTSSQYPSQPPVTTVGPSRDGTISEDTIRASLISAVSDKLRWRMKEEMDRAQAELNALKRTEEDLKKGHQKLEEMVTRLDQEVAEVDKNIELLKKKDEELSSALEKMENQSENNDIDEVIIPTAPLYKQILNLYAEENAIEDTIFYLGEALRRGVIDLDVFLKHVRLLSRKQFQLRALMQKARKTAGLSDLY
#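 Fluorescence polarization binding of Tsg101 binding domain (10 uM final) to FITC-labeled PTAP-motif peptide (50 nM final) in HEPES pH 7.5/NaCl/Tween 20/EDTA/TCEP buffer; 20 min at r.t. Actives by curve class, <25 µM, efficacy <60% inhibition.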
# SKOV3 invasion – inhibitors of ovarian cancer cell adhesion and invasion in omental model; SKOV3ip1-GFP adhesion/invasion on 3D omental model, fluorescence; Potency, µM (doses to about 45.8 µM), actives largely listed as inhibitors; 0.1% of 46,000 active; also: nearly all actives have a fitted effect of over 65% in size
#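 A 3D layer of primary human omental fibroblasts, mesothelial cells, fibronectin and collagen I, grown 48 hr, received SKOV3ip1-GFP cells in serum-free medium plus compounds at 0.36-46 umol/L. After 2 hr RT and 16 hr 37 C, fixed adherent GFP cells were counted; normalized to DMSO and tomatine.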
# HTT-AS act – activators of huntingtin-antisense promoter activity. AID 1508624. HEK293 HTT-AS promoter firefly luciferase reporter, 24 h; response scale: percent change from vehicle, -100% = no light. 0.24% of 48,000 active. Potency, µM (series often up to 57.5 µM), usual class: activators; also: nearly all actives have a fitted effect of over 55% in size
#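 Luminescence was read after Dual-Glo reagent and a 10 min room-temperature incubation. Values were normalized to vehicle (0% activity) and zero RLU (-100% activity). Reporter HEK293 cells had been exposed to compounds (up to 57.5 uM final) for 24 h.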
# NTMT1 inhibitor – inhibitors of human N-terminal methyltransferase NTMT1 | Q9BV86 | NTMT1 MTase-Glo SAH luminescence, purified enzyme | Potency, µM (series often up to 114 µM), usual class: inhibitors | 2.5% of 59,000 active | AID 1645870; also: nearly all actives have a fitted effect of over 65% in size
# HTT promoter inh – HTT promoter inhibition; HEK293 HTT promoter firefly luciferase reporter, 24 h; Potency, µM (highest dose often 57.5 µM), usual class: inhibitors; 0.93% of 48,000 active; AID 1508623; also: nearly all actives have a fitted effect of over 50% in size
#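 HEK293 Fluc reporter, 2,500 cells/well, 24 h pre-culture; cpds up to 57.5 uM final, 24 h 37 degrees C; Dual-Glo, 10 min RT; normalized vehicle = 0%, zero RLU = -100%.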
# Sfp PPTase inh – Sfp PPTase inhibition, chemistry optimization; Potency, µM (top dose mostly 114 µM), usual class: inhibitors; shares compounds with NTMT1 inhibitor; purified Sfp PPTase enzyme activity, qHTS; 78% of 230 active
# HM489 growth – B. subtilis HM489 growth inhibition; B. subtilis HM489 (acpS-) growth, BacTiter-Glo, 5 h; AID 540353; Potency, µM (doses to about 114 µM), hits mostly inhibitors; shares compounds with NTMT1 inhibitor; 50% of 220 active
# Sfp PPTase gel – inhibits B. subtilis Sfp PPTase in gel assay | shares compounds with NTMT1 inhibitor | purified Sfp PPTase, gel-based product detection | Potency, µM (titrated, usually from 250 µM), most hits filed as inhibitors | 54% of 220 active
# Sfp inh gel – Sfp phosphopantetheinyl transferase inhibition, gel detection; shares compounds with NTMT1 inhibitor; purified Sfp PPTase, gel-based product detection; Potency, µM (titrated, usually from 250 µM), most hits filed as inhibitors; 90% of 45 active; AID 602362
# Sfp SAR2 – inhibitors of Bacillus subtilis Sfp PPTase, SAR round 2 | Potency, µM (titrated, usually from 57.1 µM), actives largely listed as inhibitors | purified Sfp enzyme, PPTase activity, qHTS | 87% of 230 active | AID 602370 | shares compounds with NTMT1 inhibitor
# hGST ctr – hGST A1-1 enzyme inhibition, Sfp SAR counter-screen; shares compounds with NTMT1 inhibitor; hGST A1-1 enzyme activity counter-screen, qHTS; Potency, µM (titrated, usually from 114 µM), hits mostly inhibitors; 55 tested, under 10 active
# HSD17B4 counter – inhibits human HSD17B4, off-target for HPGD inhibitors; shares compounds with NTMT1 inhibitor; purified HSD17B4, estradiol/NAD+, NADH fluorescence; Potency, µM (highest dose often 57.1 µM), hits mostly inhibitors; 10% of 230 active
# ALDH1A1 inh – ALDH1A1 (human) inhibition, HPGD counter-screen | shares compounds with NTMT1 inhibitor | recombinant ALDH1A1, NADH fluorescence, propionaldehyde/NAD+ | Potency, µM (doses to about 57.1 µM), hits mostly inhibitors | 93% of 230 active | AID 743195
# NNMT counter – blocks human NNMT methyltransferase; shares compounds with NTMT1 inhibitor; NNMT MTase-Glo luminescence, SAH detection; Potency, µM (titrated, usually from 57.1 µM), usual class: inhibitors; 10% of 120 active
# Numbers stand for hits; – = inactive; ? = inconclusive; · = no result given; [ ] = remark or other dose. Calls follow the shape of the dose curve; as a rule, active = well fitted curve in the direction sought with a large enough effect; inconclusive = small, poorly fitted or top-dose-only effect, or another doubt; inactive = no such curve, though single readings can be large; an effect the other way counts as inactive or inconclusive.
SMILES,GALK inhibitor,PTAP-TSG101 blk,SKOV3 invasion,HTT-AS act,NTMT1 inhibitor,HTT promoter inh,Sfp PPTase inh,HM489 growth,Sfp PPTase gel,Sfp SAR2,HSD17B4 counter,ALDH1A1 inh,others
Cc1cc(C)nc(NC(=S)N2CCN(c3ccc([N+](=O)[O-])cc3Cl)CC2)c1,·,·,·,·,28µM,·,1.5µM,–,2µM,0.81µM,19µM,0.68µM,Sfp inh gel=1.5µM;hGST ctr=–
Cc1cc(C)nc(NC(=S)N2CCN(c3ccc(Cl)c(Cl)c3Cl)CC2)c1,·,·,·,·,?,·,2.4µM,7.4µM,?,0.73µM,–,19µM,
Cc1cc(C)nc(NC(=S)N2CCN(Cc3c(F)cccc3Cl)CC2)c1,·,·,·,·,–,·,8.3µM,–,–,?,–,11µM,
O=C(/C=C/c1ccc(O)cc1)OC1[C@H](O)CC(O)(C(=O)O)C[C@H]1O (some centres not stated),·,·,·,·,–,·,·,·,·,·,·,·,
Cc1cc(C)nc(NC(=S)N2CCN(c3ccc4occc4c3)CC2)c1,·,·,·,·,?,·,3.7µM,?,4µM,4.6µM,?,17µM,
COc1ccc(-c2coc3c2c(C)cc2oc(=O)c(CC(=O)O)c(C)c23)cc1,–,–,–,–,–,–,·,·,·,·,·,·,
OCCN1CCN(c2ncnc3c2cnn3-c2cccc(Cl)c2)CC1,–,–,–,?,?,–,·,·,·,·,·,·,
Cn1sc(=O)n(Cc2ccccc2)c1=O,·,·,·,·,7.94µM,·,·,·,·,·,·,·,NNMT counter=1.58µM
Cc1cc(C)nc(NC(=S)N2CCN(c3cc(Cl)c(Cl)cc3Cl)CC2)c1,·,·,·,·,?,·,4.7µM,?,5µM,3.2µM,–,22µM,
CC(=O)Nc1ccc(Cl)cc1C(=O)c1ccc[nH]1,·,·,·,·,–,·,·,·,·,·,·,·,
CC(C)=CC[C@H]1O[C@]2(O)C([C@H]3CCC4[C@@]5(C)CC[C@H](O[C@@H]6O[C@H](CO)[C@H](O)[C@H](O[C@@H]7O[C@H](CO)[C@@H](O)[C@H](O)[C@H]7O)[C@H]6O[C@@H]6O[C@@H](C)[C@H](O)[C@@H](O)[C@H]6O)C(C)(C)C5CC[C@@]4(C)[C@]3(C)[C@H]2O)[C@@]1(C)O (some centres not stated),·,·,·,·,–[12.6 µM],·,·,·,·,·,·,·,
O=C(O)c1ccc(O)c2ncc(N3CCCN(CCCc4ccncc4)CC3)cc12,·,·,·,·,–,·,·,·,·,·,·,·,
C=C(C(=O)OC)[C@]12O[C@@](C)(CC[C@@]3(O)/C(=C\C)C(=O)O[C@]3(C)C[C@@H]1OC(=O)C(CO)CN1CCCC1C(=O)O)CC2=O (some centres not stated),·,·,·,·,–[12.6 µM],·,·,·,·,·,·,·,
CC(=O)c1cccc(NC(=O)Nc2nnc(-c3ccncc3)s2)c1,·,·,·,·,–,·,·,·,·,·,·,·,
